Source: PubChem BioAssay
An excerpt weighted towards active compounds, which were near 3.9% of everything screened.
esBAF inh: Bmi1 luciferase reporter increase in mESCs, primary screen, esBAF inhibitor project, mouse ES cells, Bmi1 luciferase knock-in, single point | AID 602393, 2012 | reporter increase, % at 12.5 µM | hit rate 2% among 350,000 | 24 h; 100% = twice the neutral-well signal; in the data active means activation above about 40%; inconclusive means no clear call, values can overlap the other calls;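 further: 0% = median of the plate's neutral control wells and 100% = double that signal; a rise in the Bmi1 reporter signal indicates esBAF inhibition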
HSF1 activator: HSF-1 activators, primary screen, NIH3T3-HGL cells, MG132 stress, luminescence, single point; NIH3T3-HGL HSF-1 luciferase reporter, 8 h; 100% = twice DMSO control signal; activation, % at 9 µM; hit rate 1.7% among 300,000; AID 504408, 2011;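 active means mean replicate activation of at least 50% with a set share of replicates each reaching 50%; inconclusive means only one of those two conditions met; inactive means mean below 50% and too few replicates reaching it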;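 further: 0% = median of the neutral control wells and 100% = twice that signal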
Wnt act: Wnt/beta-catenin pathway activators, primary screen, cell-based, plate reader, single point. AID 743398, 2014. Wnt/beta-catenin reporter cell assay, activator. activation, % at 9.35 µM. hit rate 1.2% among 300,000; in the data active means activation above about 30%, passing the limit was not always enough; inconclusive means no clear call, values can overlap the other calls;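 further: 0% = neutral control wells and 100% = positive control wells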
MITF TRPM1 HTS: activators of MITF-driven TRPM1 promoter reporter, primary screen, cell-based, SK-MEL-5, luciferase, single point; SK-MEL-5 TRPM1-promoter luciferase, 24 h; % of positive control, neutral wells = 0; hit rate 0.75% among 300,000; AID 588334, 2011; activation, % at 12.5 µM;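 active means mean activation of at least 80% with every replicate also reaching 80%; inconclusive means mean reaches 80% but some replicate falls short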;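 further: 0% = neutral control wells and 100% = parthenolide positive control wells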
HSF1 inh: HSF1 inhibitors in luciferase reporter cells, primary screen, cell-based, NIH3T3, luminescence | NIH3T3-HGL HSE-luciferase, MG132-induced, luminescence 8 h; hits give low values | activity change, negative = inhibition, % at 7.5 µM (by protocol) | hit rate 0.77% among 300,000 | AID 2098, 2009;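 active means more than half of replicate wells show activity change below -50%, luminescence cut by over half; inconclusive means some wells, but at most half, below -50%; inactive means no replicate well below -50%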;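 further: luciferase reports HSF-1 transcriptional activity via heat shock element; 0% = median of DMSO wells and -100% = zero luminescence signal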
esBAF Ring1 qPCR: Ring1 mRNA increase in mouse ESCs, confirmation, esBAF inhibitor project, cell-based, mouse ESC, RT-qPCR, cherry-pick | shares compounds with esBAF inh | 550 tested, under 10 active | mouse ESC E14, Ring1 mRNA RT-qPCR fold change | fold change at 33 µM;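 active means Ring1 gene expression raised more than 2-fold over untreated cells in both replicates at either tested dose; inconclusive means only one replicate above 2-fold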;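 further: Ring1 transcript normalised to actin housekeeping signal by TaqMan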
esBAF Fgf4 qPCR: Fgf4 mRNA decrease in mouse ESCs, confirmation, esBAF inhibitor project, cell-based, mouse ESC, RT-qPCR, cherry-pick; shares compounds with esBAF inh; hit rate 4% among 550; Fgf4 expression fold change at 33 µM; AID 743177, 2013; mouse ESC E14, Fgf4 mRNA qPCR fold change; hits give low values;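 active means Fgf4 expression under 0.8 fold of control in both repeat measurements at one or both tested doses; inconclusive means under 0.8 fold in just a single repeat measurement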;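 further: Fgf4 transcript normalised to actin in duplex TaqMan qPCR; cells exposed to compound for 24 h before lysis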
Bmi1 derepress: esBAF inhibition via Bmi1 de-repression, confirmation, cell-based, RT-qPCR, mouse ESC, single point, cherry-pick. shares compounds with esBAF inh. mouse ESE14 ES cells, Bmi1 mRNA qPCR fold; hits give high values. fold change at 33 µM. 550 tested, under 10 active. AID 743180, 2013;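 active means Bmi1 expression fold change above 6 at either tested concentration, seen in replicate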;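 further: higher fold means more Bmi1 de-repression and stronger esBAF inhibition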
A549 cytotox: A549 cell cytotoxicity, cytotoxicity control, plate reader, single point, cherry-pick; AID 743188, 2013; shares compounds with esBAF inh; 550 tested, under 10 active; cell viability change % (negative = cytotoxic), % at 25 µM, hits read low; call rule not given here
HepG2 tox SP: HepG2 cell cytotoxicity, cytotoxicity control, plate reader, single point, cherry-pick; shares compounds with esBAF inh; hits give low values; activity change, negative = inhibition, % at 25 µM; hit rate 4% among 550; in the data active means activity change below about -50%
HEK293 cytotox SP: HEK293 cell cytotoxicity, cytotoxicity control, plate reader, single point, cherry-pick | shares compounds with esBAF inh | activity change, negative = inhibition, % at 25 µM, hits read low | hit rate 3% among 550; in the data active means activity change below about -38%, passing the limit was not always enough
* hit, by the source's call.

How did CCN1C(=O)/C(=C\N(C(C)=O)c2ccccc2)OC1=S do in these assays?
esBAF inh: 45*; HSF1 activator: 7; MITF TRPM1 HTS: 6; HSF1 inh: -1

Results for Cc1ccccc1-c1nnc(-c2cccc3ccccc23)o1 ?
esBAF inh: 71*; Wnt act: 55*; MITF TRPM1 HTS: 27; esBAF Ring1 qPCR: 0.95; esBAF Fgf4 qPCR: 0.96; Bmi1 derepress: 1.7; A549 cytotox: -7; HepG2 tox SP: 37; HEK293 cytotox SP: -16

What do the screens show for `COc1ccc(C2CC2/C(=N/OC(=O)c2cccs2)c2ccccc2)cc1` (configuration not stated)?
esBAF inh: 68*; HSF1 activator: 14; Wnt act: 20; HSF1 inh: 24; esBAF Ring1 qPCR: 1.2; esBAF Fgf4 qPCR: 1; Bmi1 derepress: 1.6; A549 cytotox: -8; HepG2 tox SP: -21; HEK293 cytotox SP: -7

How did CC(=O)Nc1c(Cl)c2c(c(Cl)c1Br)-c1ccc(Cl)cc1C2 do in these assays?
esBAF inh: 0; Wnt act: -4; MITF TRPM1 HTS: -7

What do the screens show for `COc1ccc(OC)c(-c2cc(C(=O)N/N=C(\C)c3cccnc3)c3ccccc3n2)c1`?
esBAF inh: -8; HSF1 activator: -3; Wnt act: -5; MITF TRPM1 HTS: -1; HSF1 inh: 2

Results for N/C(=N\OC(=O)c1ccc(Cl)cc1Cl)c1ccccc1 ?
esBAF inh: -67; HSF1 activator: -59; MITF TRPM1 HTS: -9; HSF1 inh: inconclusive

Results for C[C@H](CO)N1C[C@H](C)[C@@H](CN(C)Cc2ccc3c(c2)OCO3)OCCCC[C@H](C)Oc2ccc(NC(=O)Cc3ccccc3)cc2C1=O ?
esBAF inh: -10

What do the screens show for `CN1c2ccc(-c3ccccc3F)cc2[C@H]2[C@H](CCN2C(=O)CN2CCOCC2)[C@H]1CO`?
esBAF inh: 4

What do the screens show for `Nc1ccc2c(c1)Cc1cc(N)c(Cl)cc1-2`?
esBAF inh: 88*; Wnt act: -4; MITF TRPM1 HTS: 32; esBAF Ring1 qPCR: 1.4; esBAF Fgf4 qPCR: 1; Bmi1 derepress: 1.6; A549 cytotox: -8; HepG2 tox SP: -41; HEK293 cytotox SP: 9

What do the screens show for `Fc1ccc(CSc2nnc(-c3cccs3)o2)cc1`?
HSF1 activator: 41; Wnt act: 21; MITF TRPM1 HTS: 70; HSF1 inh: 30

Results for CC1C=NC(S(=O)(=O)N2CC[C@@H]3[C@H](CO)N(C)c4ccc(-c5ccc(F)cc5)cc4[C@@H]32)=N1 (some centres not stated) ?
esBAF inh: 3

What do the screens show for `Cc1occc1C(=O)NCCc1cccc(Cl)c1`?
esBAF inh: 52*; HSF1 activator: 38; MITF TRPM1 HTS: 66; HSF1 inh: 7

How did CCn1c(COc2ccccc2C)nc2ccccc21 do in these assays?
esBAF inh: 65*; HSF1 activator: 9; MITF TRPM1 HTS: inconclusive; HSF1 inh: 15; esBAF Ring1 qPCR: 1.1; esBAF Fgf4 qPCR: 0.94; Bmi1 derepress: 1.8; A549 cytotox: -7; HepG2 tox SP: 1; HEK293 cytotox SP: -14

What do the screens show for `CCCCn1nnc(NC(=O)c2cc3ccccc3o2)n1`?
esBAF inh: 59*; HSF1 activator: 39; MITF TRPM1 HTS: inconclusive; HSF1 inh: 25

How did O=C(CCc1nnc(CCc2c[nH]c3ccccc23)o1)NC1CCC1 do in these assays?
esBAF inh: 66*; HSF1 activator: 47; Wnt act: 29; MITF TRPM1 HTS: 45; HSF1 inh: 38; esBAF Ring1 qPCR: 0.93; esBAF Fgf4 qPCR: 0.96; Bmi1 derepress: 1.5; A549 cytotox: -1; HepG2 tox SP: -31; HEK293 cytotox SP: 4

What do the screens show for `COc1cc(/C=C/c2ccccc2)cc(OC)c1`?
esBAF inh: 68*; Wnt act: -1; MITF TRPM1 HTS: 96*; esBAF Ring1 qPCR: 0.89; esBAF Fgf4 qPCR: 0.99; Bmi1 derepress: 1.3; A549 cytotox: -12; HepG2 tox SP: -19; HEK293 cytotox SP: -11

What do the screens show for `C[C@@H]1CN([C@H](C)CO)C(=O)c2cc(NC(=O)Nc3ccc4c(c3)OCO4)ccc2O[C@@H]1CN(C)Cc1ccc(C(=O)O)cc1`?
esBAF inh: 4

What do the screens show for `Cc1ccc(NCc2cccnc2)cc1`?
esBAF inh: 3; HSF1 activator: -1; Wnt act: 0; MITF TRPM1 HTS: 4; HSF1 inh: 2

Results for COc1cc(C(=O)Oc2ccccc2/C=N/NC(=O)c2ccc(Cl)cc2Cl)cc(OC)c1OC ?
esBAF inh: 47*; HSF1 activator: 35; MITF TRPM1 HTS: 21; HSF1 inh: 7; esBAF Ring1 qPCR: 1.1; esBAF Fgf4 qPCR: 1; Bmi1 derepress: 8.4*; A549 cytotox: -8; HepG2 tox SP: 9; HEK293 cytotox SP: -5

How did Cc1cc(/C=C2/NC(=S)NC2=O)c(C)n1-c1cccnc1 do in these assays?
esBAF inh: inconclusive; HSF1 activator: 19; MITF TRPM1 HTS: 5; HSF1 inh: -7
